# Out of some 59,000 compounds screened, about 6,500 (11%) were called active. Inconclusive results (about 15%) are left out. No stated cut-off is given here; in the data, active means max dye-equivalent concentration above about 10 nM; inconclusive means mostly about 1.1 nM to 9.6 nM; inactive means weaker than that. Shown is part of a subset that was picked to be rich in actives.
# Test: qHTS Assay for Spectroscopic Profiling in A350 Spectral Region
# Conditions: Compound autofluorescence, 340/450 nm, Alexa 350 dye-equivalents; active compounds read high
row,SMILES,max dye-equivalent concentration
1,CCOC(=O)c1cc2cc(C)ccc2[nH]1,inactive
2,CCOC(=O)c1cc2sccc2n1Cc1ccc(C#N)cc1,inactive
3,Cc1cnc(CNc2nc(-c3cccnc3)nc3ccccc23)cn1,inactive
4,CCOC(=O)N1CC=C2C(C#N)=C(N)C(C#N)(C#N)[C@H](c3cccs3)[C@H]2C1,35 nM (active)
5,CCCc1nc2c3cnn(-c4cccc(Cl)c4)c3ncn2n1,inactive
6,COc1cccc(NS(=O)(=O)c2ccc3[nH]cc(C(=O)NCCCOC(C)C)c(=O)c3c2)c1,inactive
7,CSCC[C@H](NC(=O)NCc1cccs1)C(=O)O,inactive
8,CCOc1cccc(/C(O)=C2/C(=O)C(=O)N(CCOC)C2c2ccncc2)c1 (stereo unspecified),inactive
9,CC(=O)N1CCC2(CCCN(Cc3ccc(C#N)cc3)C2)CC1,inactive
10,CN(C)CCCn1c2ccccc2c2cnccc21,inactive
11,COc1ccc2c(c1OC)C(=O)N(c1ncn[nH]1)C2,inactive
12,CC(C)c1nc(N2CCOCC2)c(C#N)c2c1COC(C)(C)C2,150 nM (active)
13,CC(=O)Nc1ccc(NS(=O)(=O)c2cc(C)sc2C)cc1,inactive
14,COc1ccc(OC)c(NC(=O)Cn2c(=O)oc3ccccc32)c1,inactive
15,CCOC(=O)CSc1nc2c(sc(=S)n2CCc2ccccc2)c(=O)n1Cc1ccco1,inactive
16,O=C(CSc1nnc(-c2ccco2)n1CC1CCCO1)c1ccccc1 (stereo unspecified),inactive
17,COc1ccc2[nH]c(=O)c(-c3noc(-c4ccc(F)cc4)n3)cc2c1,14 nM (active)
18,CC(=O)c1c(N)n(C)c(=O)n(C)c1=O,inactive
19,COc1ccc2[nH]c3c(=O)n(Cc4ccco4)cnc3c2c1,55 nM (active)
20,COCCn1c(C)cc(C(=O)CSc2ncnc3sc4c(c23)CCC4)c1C,inactive
21,COc1ccc(OC)c(-n2cc3c(=O)n(C)c(=O)n(C)c3c2)c1,inactive
22,CC(=C1C(=O)c2ccccc2C1=O)N1CCN(c2ccccn2)CC1,inactive
23,Clc1ccc(Nc2nc(-c3cccs3)cs2)nc1,inactive
24,O=C(c1ccc([N+](=O)[O-])cc1)[C@@H](Br)[C@@H](Br)c1ccnc2ccccc12,inactive
25,CC(C)(C)NCC[C@@H](O)c1cc(C(F)(F)F)nc2c(C(F)(F)F)cccc12,inactive
26,CCn1nc(NC(=O)c2ccco2)c2cc3ccc(C)cc3nc21,86 nM (active)

row,SMILES,max dye-equivalent concentration
1,COC(=O)c1nc(NC(=O)c2ccc(Cl)cc2)n[nH]1,inactive
2,CC(C)(C)c1cc(C(=O)NCc2cccnc2)ccn1,inactive
3,S=c1c2[nH]cnc2ncn1CCSc1ncnc2nc[nH]c12,inactive
4,Cc1cccn2c(=O)c3cc(C#N)c(=O)n(CCCN4CCOCC4)c3nc12,12000 nM (active)
5,Cc1nc2nc(SCC(=O)NCc3ccco3)nn2c(C)c1Cc1ccccc1,inactive
6,CCCS(=O)(=O)N1CCC(C(=O)NCCc2ccc(OC)c(OC)c2)CC1,inactive
7,CS(=O)(=O)N(CC(=O)N1CCN(c2cccc(Cl)c2)CC1)c1ccccc1,inactive
8,COc1cccc2cc(C(C)N(CCCN3CCOCC3)C(=O)Nc3ccc(Cl)cc3)oc12 (stereo unspecified),inactive
9,O=C(Cn1cc(C(=O)c2cccs2)c2ccccc21)NCc1cccs1,25 nM (active)
10,CCCc1nnc(NC(=O)CN2C(=O)c3ccccc3S2(=O)=O)s1,inactive
11,O=c1[nH]c(-c2ccccc2)c(-c2ccccc2)[nH]1,14 nM (active)
12,Cc1c(NC(=O)C(C)OC(=O)c2cc3c4ccccc4n(C)c3s2)c(=O)n(-c2ccccc2)n1C (stereo unspecified),170 nM (active)
13,O=C(c1cccc2ccccc12)N1CCN(c2ccccc2F)CC1,inactive
14,COc1ccc2c(=O)cc(-c3ccccc3)oc2c1O,inactive
15,Cc1nc2c(c(=O)n1Cc1ccco1)c1nc3ccccc3nc1n2Cc1ccccc1,110 nM (active)
16,Cc1cccc2cc(CN(Cc3cccs3)C(c3nnnn3C3CCCC3)C(C)C)c(=O)[nH]c12 (stereo unspecified),inactive
17,O=C(O)CCC(=O)N(Cc1cccs1)Cc1cccs1,inactive
18,NC[C@@H]1O[C@H](O[C@@H]2[C@H](O[C@@H]3O[C@H](CO)[C@@H](COC[C@H]4O[C@@H](CN)[C@@H](O)[C@@H](O)[C@@H]4N)[C@@H]3O)[C@@H](O)[C@@H](N)C[C@H]2N)[C@@H](N)[C@H](O)[C@@H]1O,inactive
19,CC(C)N1C(=O)C2C(C(=O)NC3CCCCC3)C3C=CC2(O3)C1C(=O)NC1CCCC1 (stereo unspecified),inactive
20,COc1ccc(-c2cn3ccsc3n2)cc1,inactive
21,c1ccc2[nH]c(NCCN3CCOCC3)nc2c1,inactive
22,O=c1[nH]c(=O)n(Cc2ccco2)c2c1C(C(F)(F)F)(C(F)(F)F)N=C(c1ccco1)N2,18 nM (active)
23,COc1ccccc1CNc1cc(-c2ccccc2CN(C)C)ncn1,inactive
24,COCCNC(=O)CN(C(=O)CCC(=O)Nc1cc(C)on1)c1ccc(C)cc1C,inactive
25,COc1ccc(S(=O)(=O)N2CCCC(C(=O)N3CCN(C)CC3)C2)cc1C (stereo unspecified),inactive

# Source: PubChem BioAssay AID590 (National Center for Advancing Translational Sciences (NCATS), 2007)
